A selection: hits, their analogues and other compounds. The true share with any hit is near 2.7%.
F508del corr = CFTR F508del correction in bronchial cells. CFBE cells, YFP halide quenching; stimulated with forskolin plus potentiator P3; % fluorescence drop versus neutral controls. activity (quench increase), % at 7.58 µM. hit rate 0.36% among 350,000. AID 720511;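 active = mean added fluorescence quench of at least 8% versus neutral control, with both replicates also reaching 8%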;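 note: cells transiently co-express mutant CFTR-F508del with the halide-sensitive YFP; corrector assay measuring rescue of mutant channel to the surface after 24 h compound exposure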
MPTP block = blocks calcium-induced mitochondrial swelling; isolated mouse mitochondria, Ca2+ swelling absorbance, 30 min; inhibition, % at 10 µM; hit rate 1.4% among 360,000;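 active = inhibition of 50% or more, scaled per plate between neutral and stimulator controls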
CendR NRP1 mod = modulators of CendR peptide binding to human neuropilin-1 | O14786 | FAM-RPARPAR peptide binding to NRP-1, fluorescence polarization | inhibition, % at 25 µM | hit rate 0.85% among 360,000 | AID 602438;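 active = inhibition or corrected inhibition above about 18%, plus a signal ratio from 0.5 to 1.5, limit read from the data, passing the limit was not always enough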
SKN-1 inh = blocks SKN-1 activity in C. elegans. AID 624304. inhibition, % at 21.8 µM. hit rate 0.49% among 360,000. C. elegans VP596 Pgst-4::GFP/RFP ratio, acrylamide-induced, 24 h;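 active = interference check ratio from 0.5 to 1.5 plus GFP to RFP signal ratio inhibition reaching or exceeding a fixed threshold, cut at about 30% in these data, passing the limit was not always enough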
ATG4B inh = ATG4B (human) cysteine protease inhibition | Q9Y4P1 | ATG4B cleavage of LC3-PLA2, NBD-HPC fluorescence, 1 h | inhibition, % at 8.33 µM | hit rate 0.51% among 340,000; in the data active = inhibition above about 40%
Target sequence (Q9Y4P1 whole entry, looked up): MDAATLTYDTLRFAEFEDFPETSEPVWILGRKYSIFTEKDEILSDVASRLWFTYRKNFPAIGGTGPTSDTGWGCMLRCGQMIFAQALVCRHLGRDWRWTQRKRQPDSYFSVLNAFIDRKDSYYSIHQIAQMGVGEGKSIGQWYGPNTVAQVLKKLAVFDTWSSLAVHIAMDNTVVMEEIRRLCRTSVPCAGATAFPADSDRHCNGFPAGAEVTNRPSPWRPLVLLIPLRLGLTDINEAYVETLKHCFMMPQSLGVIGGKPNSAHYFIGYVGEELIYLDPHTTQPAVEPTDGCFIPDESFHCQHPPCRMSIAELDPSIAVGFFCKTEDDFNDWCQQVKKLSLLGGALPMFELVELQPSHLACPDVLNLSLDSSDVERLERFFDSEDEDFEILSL
A number is an active result; – = inactive; · = no result shown.

SMILES	F508del corr	MPTP block	CendR NRP1 mod	SKN-1 inh	ATG4B inh
C[C@H](O)C#Cc1ccc2c(c1)O[C@H](CN(C)Cc1ccccn1)[C@H](C)CN([C@@H](C)CO)S2(=O)=O	–	·	·	·	·
COc1ccc(CN2CC3(CN(C(=O)Nc4cccc(F)c4)C3)c3c([nH]c4cc(OC)ccc34)[C@H]2CO)cc1	–	·	·	·	·
C#CCOCCOCCOCCNc1nc(N2CCN(C(=O)CCCCCCCCCCNC(=O)[C@H](CCCCN)n3cc(CCO)nn3)CC2)nc(N2CCN(C(=O)CCCCCCCCCCNC(=O)[C@H](CCCN=C(N)N)n3cc(C[C@@H](C)CC)nn3)CC2)n1	·	–	–	–	70.5
COc1cccc(C2Nc3ccc4ccccc4c3C3=C2C(=O)CC(C)(C)C3)c1OCC(=O)O (stereo not drawn)	–	–	–	35.2	–
O=C(NCc1cccc(F)c1)c1cccc(OC2CCN(C(=O)C3CC3)CC2)c1	–	–	24	–	–
CCN1[C@@H]2c3ccc(-c4ccc(OC)cc4)c(=O)n3C[C@@H]2[C@@H](CO)[C@@H]1C(=O)N(C)C	–	·	·	·	·
Cc1onc(-c2ccccc2)c1C(=O)Nc1nc2c(s1)C(=O)CC(C)(C)C2	·	–	–	40.3	–
COc1ccc(Cc2[nH]n3c(=O)cc(C(C)C)nc3c2-c2ccccc2)cc1	–	–	18	–	–
C[C@@H]1CN([C@@H](C)CO)C(=O)c2cccc(NC(=O)Nc3ccc(F)cc3)c2O[C@@H]1CN(C)S(C)(=O)=O	–	·	·	·	·
Cc1nn(CCO)c(N)c1C1(O)C(=O)Nc2c(Cl)cc(Cl)cc21 (stereo not drawn)	–	–	24	–	–
CCOc1ccc(C(=O)O/N=C(\N)c2ccccn2)cc1	8.2	–	–	–	–
Clc1ccccc1OCc1nn[nH]n1	–	–	30	–	–
O=C1C(=Cc2ccccn2)CCc2ccccc21	–	–	–	39	·
CCOc1ccccc1NC(=O)CSc1ncnc2c1oc1ccccc12	·	–	–	34.5	–
O=C(NNC(=O)c1ccccc1[N+](=O)[O-])Nc1ccc(Cl)cc1	–	–	–	–	–
C[C@@H]1CN([C@H](C)CO)C(=O)c2cc(C#CC3(O)CCCC3)cnc2O[C@H]1CN(C)Cc1ccccn1	–	·	·	·	·
O=[N+]([O-])c1ccc(-n2nncc2-c2ccc(Cl)cc2)cc1	–	–	–	–	–
O=C(CSc1cccc2cccnc12)N/N=C/c1ccc(F)cc1	–	–	36.5	–	–
COc1ccc(NC(=O)C2Cc3ccccc3CN2C(=O)c2ccccc2)cn1 (stereo not drawn)	·	–	25	–	–
COCC(=O)Nc1ccc2c(c1)C(=O)N(C)C[C@@H](OC)[C@H](C)CN(C)[C@@H](C)CO2	–	·	·	·	·
Cc1noc(C)c1NC(=O)N(C)C[C@@H]1OCc2ccccc2-c2c(n(C)c3ccccc23)C(=O)N([C@@H](C)CO)C[C@H]1C	–	·	·	·	·
C[C@H]1CN([C@@H](C)CO)C(=O)c2cc(NC(=O)Cc3cn(C)c4ccccc34)ccc2O[C@@H]1CN(C)S(=O)(=O)c1ccccc1	–	·	·	·	·
CC(SC(=S)N1CCCC1)C(=O)O (stereo not drawn)	–	–	36	–	–
CCCC#Cc1ccc([C@H]2[C@@H](C#N)N(C(=O)C3CC3)[C@@H]2CO)cc1	–	·	·	·	·
O=C(c1ccc(S(=O)(=O)N2CCCC2)cc1)N1CCCCC1	–	–	–	–	–
CCN1C(=O)[C@H]2[C@@H](c3ccc(-c4ccc(Cl)c(Cl)c4)cc3)N[C@@](C)(C(=O)OC)[C@H]2C1=O	8.2	–	–	–	–
CCCCCCC[C@@H](C/C=C/CCC(=O)O)OC	–	–	–	–	–
Cc1ccc(O)c(C(=O)c2cnc3c(c2)COc2ccccc2-3)c1	·	–	26.1	–	–
O=c1[nH]c(/C=C/c2ccccc2F)nc2ccccc12	9.8	–	–	–	–
